# Compounds without any hit were thinned out: in the full panel of roughly 83,000, 20% have a hit.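 Testing used 96-well plates and a 48-hour single-concentration exposure. Example: -40 means 40% of the starting cells died.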 Active and inactive are the calls of the source. How the source made its calls: active means growth percent below 10; inactive means the rest.
# What was measured:
# Experiment in all cases: NCI-60 one-dose screen, 48 h (100 = growth as untreated, 0 = no growth, -100 = all killed)
# Details in all cases: 10 µM unless noted
# [1] = test system: SK-MEL-2 melanoma
# [2] = test system: EKVX NSCLC
# [3] = test system: SN12C renal
# [4] = test system: UO-31 renal
# [5] = test system: TK-10 renal
# [6] = test system: CAKI-1 renal
# [7] = test system: A498 renal
# [8] = test system: CCRF-CEM leukemia
# [9] = test system: MOLT-4 leukemia
# [10] = test system: SR leukemia
# [11] = test system: RPMI-8226 leukemia
# [12] = test system: OVCAR-8 ovarian
# [13] = test system: OVCAR-5 ovarian
# [14] = test system: OVCAR-4 ovarian
# [15] = test system: SK-OV-3 ovarian
# [16] = test system: IGROV1 ovarian
# [17] = test system: OVCAR-3 ovarian
# [18] = test system: HS 578T breast
# [19] = test system: NCI/ADR-RES ovarian
SMILES,growth [1],growth [2],growth [3],growth [4],growth [5],growth [6],growth [7],growth [8],growth [9],growth [10],growth [11],growth [12],growth [13],growth [14],growth [15],growth [16],growth [17],growth [18],growth [19]
Nc1ccc(Cl)c2c(=O)c3ccccc3[nH]c12,81.2% (inactive),75.2% (inactive),89.2% (inactive),65.1% (inactive),78.1% (inactive),77.7% (inactive),69.3% (inactive),100% (inactive),74.1% (inactive),100% (inactive),71% (inactive),92.2% (inactive),93.2% (inactive),53.8% (inactive),89.2% (inactive),94.7% (inactive),75.2% (inactive),98% (inactive),97% (inactive)
O=C1NCCN1/N=C/c1c(Cl)n(Cc2ccc(Cl)cc2)c2ccccc12,91.7% (inactive),88.9% (inactive),85.8% (inactive),72.4% (inactive),90.8% (inactive),-18.9% (active),-85.5% (active),89% (inactive),65.6% (inactive),78.4% (inactive),82.6% (inactive),78.7% (inactive),96.8% (inactive),79.1% (inactive),146% (inactive),24.9% (inactive),84.8% (inactive),90.3% (inactive),90.8% (inactive)
COc1cc(OC)cc(C(=O)Nc2cnc(Nc3ccc(N4CCOCC4)nc3)nc2Oc2ccc(C(F)(F)F)cc2)c1,94.6% (inactive),90.2% (inactive),43.6% (inactive),58.1% (inactive),81.9% (inactive),59.7% (inactive),,86% (inactive),80.7% (inactive),73% (inactive),86.2% (inactive),39.7% (inactive),92.9% (inactive),8.78% (active),111% (inactive),77.4% (inactive),62.8% (inactive),30.4% (inactive),60.1% (inactive)
O=C(O)/C=C\C(=O)Nc1ccc2c(c1)Cc1cc(F)ccc1-2,98% (inactive),90.3% (inactive),100% (inactive),81% (inactive),114% (inactive),81.3% (inactive),109% (inactive),110% (inactive),109% (inactive),106% (inactive),97.6% (inactive),105% (inactive),107% (inactive),100% (inactive),94.2% (inactive),95.5% (inactive),106% (inactive),126% (inactive),102% (inactive)
CN(C)c1ccc(/C=N/NC(=O)CSc2nc3sc4c(c3c(=O)n2-c2ccccc2)CCCCC4)cc1,78.6% (inactive),47% (inactive),55.5% (inactive),77.8% (inactive),64.9% (inactive),8.87% (active),34.8% (inactive),70.9% (inactive),,22.7% (inactive),76.8% (inactive),20.6% (inactive),50.7% (inactive),19.7% (inactive),67.1% (inactive),36.5% (inactive),12% (inactive),23.9% (inactive),59.1% (inactive)
O=C(/C=C/c1cccc([N+](=O)[O-])c1)c1ccc(Nc2nc(Nc3ccc(F)cc3)nc(Nc3ccc(Cl)cc3)n2)cc1,70% (inactive),79.5% (inactive),88.3% (inactive),79.8% (inactive),141% (inactive),91.4% (inactive),110% (inactive),43.6% (inactive),3.89% (active),8.59% (active),32% (inactive),86.3% (inactive),62.7% (inactive),97.3% (inactive),110% (inactive),84.4% (inactive),104% (inactive),106% (inactive),83.9% (inactive)
O=C1N/C(=N/N=C(c2ccccc2)c2ccccc2)S/C1=C\c1ccc(Br)cc1,96.7% (inactive),101% (inactive),98% (inactive),73.1% (inactive),107% (inactive),77.2% (inactive),89.2% (inactive),84.4% (inactive),106% (inactive),83.3% (inactive),95.6% (inactive),95.6% (inactive),102% (inactive),96.8% (inactive),97.2% (inactive),91.9% (inactive),102% (inactive),95% (inactive),103% (inactive)
O=C(Nc1ccccc1)Nc1ccccc1CNc1nc(Nc2ccc(OCCN3CCCC3)cc2)ncc1Cl,49.9% (inactive),85.8% (inactive),57.8% (inactive),39.6% (inactive),94.8% (inactive),62.7% (inactive),31.5% (inactive),20.4% (inactive),37.9% (inactive),,-0.283% (active),50.4% (inactive),106% (inactive),,86.1% (inactive),84.2% (inactive),2.33% (active),66.3% (inactive),71% (inactive)
Cc1ccc(Nc2cc(N)nc(N)n2)cc1,112% (inactive),95.7% (inactive),110% (inactive),87.7% (inactive),108% (inactive),87.1% (inactive),,107% (inactive),,105% (inactive),93.5% (inactive),103% (inactive),107% (inactive),,98.1% (inactive),92.4% (inactive),99.6% (inactive),100% (inactive),95% (inactive)
COc1ccc(Cn2cc(C(=O)N=Nc3c(O)[nH]c4ccc(Br)cc34)nn2)cc1,98.1% (inactive),106% (inactive),102% (inactive),91.5% (inactive),97.6% (inactive),97.7% (inactive),97.1% (inactive),92.5% (inactive),80.6% (inactive),77.5% (inactive),100% (inactive),99.2% (inactive),106% (inactive),,108% (inactive),105% (inactive),112% (inactive),114% (inactive),103% (inactive)
CCN(CC)CCOc1ccc(/C(=C(\C)Cc2ccc(OC)cc2)c2ccc(O)cc2)cc1,-45.7% (active),66.5% (inactive),54.9% (inactive),-34.2% (active),35.8% (inactive),-21.3% (active),92.9% (inactive),-3.51% (active),-9% (active),-52.4% (active),-33.2% (active),29% (inactive),69.3% (inactive),46.7% (inactive),64.5% (inactive),47.3% (inactive),46.7% (inactive),33.5% (inactive),53.1% (inactive)
CC1=C([Se]CC(OC(=O)[C@@H](CO)NC(=O)OC(C)(C)C)C(=O)NCCCCCC(=O)OCc2ccccc2)C(=O)c2ccccc2C1=O (stereo not given in full),-79.9% (active),-75.5% (active),-72.9% (active),-99.8% (active),-95.8% (active),-86.5% (active),31.2% (inactive),-8.88% (active),-21.6% (active),-4.61% (active),,-82.4% (active),-70.5% (active),-98.1% (active),-60.1% (active),-93.9% (active),-82.1% (active),2.05% (active),-76.6% (active)
CNC(=O)c1cc(Oc2cccc3nc(NC(=O)Nc4ccc(F)cc4F)ccc23)ccn1,71% (inactive),-0.932% (active),10.6% (inactive),10.4% (inactive),-37.7% (active),72.7% (inactive),68.1% (inactive),49.7% (inactive),53.6% (inactive),18% (inactive),30.4% (inactive),13.9% (inactive),70.3% (inactive),-63.4% (active),35.3% (inactive),,0.213% (active),5.37% (active),22.5% (inactive)
Cc1oc2ccc(O)c(CN3CCCCCC3)c2c1C(=O)Nc1ccc(C(F)(F)F)cc1,78.4% (inactive),64.1% (inactive),66.7% (inactive),40.7% (inactive),81.1% (inactive),50.5% (inactive),50.5% (inactive),65.2% (inactive),64.3% (inactive),-8.44% (active),75.1% (inactive),66.3% (inactive),85.8% (inactive),58.6% (inactive),76.3% (inactive),54.3% (inactive),62% (inactive),65.5% (inactive),53.6% (inactive)
C#C[C@]1(O)CC[C@H]2[C@@H]3CC=C4c5sc(-c6ccccc6)nc5CC[C@]4(C)[C@H]3CC[C@@]21C,92% (inactive),92.8% (inactive),88.2% (inactive),77% (inactive),126% (inactive),55.2% (inactive),91% (inactive),67.4% (inactive),63.8% (inactive),30.9% (inactive),-12.6% (active),101% (inactive),85.6% (inactive),106% (inactive),111% (inactive),95.8% (inactive),106% (inactive),62% (inactive),94.4% (inactive)

# Source: PubChem BioAssay (NCI)
